Among the test systems are DU-145 prostate; K-562 leukemia; MALME-3M melanoma; MDA-MB-231 breast; RXF 393 renal; SF-268 CNS; SF-539 CNS; UACC-257 melanoma; M14 melanoma; HCT-15 colon; HT29 colon; SNB-75 CNS; SNB-19 CNS; U251 CNS; PC-3 prostate; SK-MEL-5 melanoma; UACC-62 melanoma; LOX IMVI melanoma; SK-MEL-28 melanoma.
Common to all, as to assay: NCI-60 one-dose screen, 48 h (100 = growth as untreated, 0 = no growth, -100 = all killed)
What all share (conditions): 10 µM unless noted

About 83,000 compounds went through this panel and 20% of them were active in at least one assay; those are over-represented in the sample as a whole.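 Testing used 96-well plates and a 48-hour single-concentration exposure. Example: -40 means 40% of the starting cells died.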 Values without a mark were called inactive. The source made the active and inactive calls. The calls were made as follows: active = growth percent below 10; inactive = the rest.

For `COC(=O)C(CCC(=O)CCl)N1C(=O)c2ccccc2C1=O` (stereo not drawn), the growth in the test on DU-145 prostate was 87.6%; in the test with K-562 leukemia, 28.6%; in the test on MALME-3M melanoma it was 42.2%; with MDA-MB-231 breast it was 84.6%; with RXF 393 renal, 25.8%; in the test on SF-268 CNS, 56.5%. For the same compound, the growth was 64.9% with SF-539 CNS; 69.7% in the test with UACC-257 melanoma; 39.9% in the test with M14 melanoma; 48.1% in the test on HCT-15 colon; 34.3% in the test with HT29 colon; 91.5% in the test on SNB-75 CNS. The growth in the test on SNB-19 CNS was 99.9%; in the test on U251 CNS, 47.1%; in the test with PC-3 prostate, 60.3%; in the test with SK-MEL-5 melanoma, 71.3%; with UACC-62 melanoma it was 64.8%; in the test on LOX IMVI melanoma, -44.1% (active). The growth in the test on SK-MEL-28 melanoma is 87%.
For `CCCCNCC(O)c1cc2c(Cl)cc(Cl)cc2c2cc(C(F)(F)F)ccc12` (stereo not drawn), the growth in the test on DU-145 prostate is -98% (active); in the test with K-562 leukemia, -69.1% (active); with MALME-3M melanoma it was -60.8% (active); with MDA-MB-231 breast, -74.8% (active); in the test with RXF 393 renal, -94.7% (active); in the test with SF-268 CNS it was -80.5% (active). The growth is -81.7% (active) with SF-539 CNS; -72.4% (active) in the test with UACC-257 melanoma; -86.5% (active) in the test with M14 melanoma; -60.4% (active) in the test on HCT-15 colon; -84.4% (active) in the test with HT29 colon; -87.6% (active) with SNB-75 CNS. Also, the growth was -71.5% (active) with SNB-19 CNS; -95.5% (active) in the test with U251 CNS; -89.6% (active) with PC-3 prostate; -35.4% (active) with SK-MEL-5 melanoma; -84.4% (active) in the test with UACC-62 melanoma; -77.8% (active) in the test with LOX IMVI melanoma. Besides, the growth with SK-MEL-28 melanoma was -88.4% (active).
`C=CC[C@]1(O)CC[C@H]2[C@@H]3CCc4cc(O)ccc4[C@H]3CC[C@@]21C`: the growth in the test on DU-145 prostate is 102%; with K-562 leukemia it was 56%; in the test on MALME-3M melanoma, 93.3%; with MDA-MB-231 breast, 99.6%; with RXF 393 renal, 102%; in the test on SF-268 CNS, 97.1%. Besides, the growth is 105% in the test with SF-539 CNS; 102% with UACC-257 melanoma; 94.3% in the test on M14 melanoma; 81.4% in the test on HCT-15 colon; 91.2% in the test on HT29 colon; 75.7% in the test on SNB-75 CNS. Besides, the growth in the test on SNB-19 CNS was 94.4%; with U251 CNS it was 93.4%; with PC-3 prostate, 85.6%; in the test on SK-MEL-5 melanoma, 99.6%; in the test on UACC-62 melanoma, 89.4%; in the test with LOX IMVI melanoma it was 92.6%. For the same compound, the growth in the test on SK-MEL-28 melanoma was 101%.
With `CCN(C(=O)Nc1cccc2ccccc12)c1ccccc1`, the growth with DU-145 prostate is 107%; in the test on K-562 leukemia it was 89.3%; in the test on MALME-3M melanoma it was 90.6%; with MDA-MB-231 breast, 105%; in the test on RXF 393 renal, 120%; with SF-268 CNS it was 104%. The growth in the test with SF-539 CNS is 93.5%; with UACC-257 melanoma, 112%; in the test on M14 melanoma, 106%; in the test with HCT-15 colon, 90.8%; with HT29 colon, 103%; with SNB-75 CNS, 92.4%. Also, the growth in the test with SNB-19 CNS is 102%; with U251 CNS, 97.7%; with PC-3 prostate it was 85.9%; in the test on SK-MEL-5 melanoma, 95.5%; in the test on UACC-62 melanoma, 80.5%; in the test with LOX IMVI melanoma it was 102%. The growth with SK-MEL-28 melanoma was 112%.
Take `COc1ccc(-c2cnc3ccnn3c2-c2cc(OC)c(OC)c(OC)c2)cc1`: the growth in the test on DU-145 prostate is 20%; with K-562 leukemia, 5.43% (active); in the test on MALME-3M melanoma, 67.5%; in the test on MDA-MB-231 breast, 50.3%; in the test with RXF 393 renal it was 1.8% (active); with SF-268 CNS, 53.3%. Further, the growth was -13.4% (active) in the test on SF-539 CNS; 58.4% in the test on UACC-257 melanoma; 21.5% in the test with M14 melanoma; 27.8% in the test on HCT-15 colon; 8.99% (active) with HT29 colon; 5.62% (active) in the test on SNB-75 CNS. The growth in the test with SNB-19 CNS was 56.4%; in the test on U251 CNS, 37.7%; in the test with PC-3 prostate, 29.9%; in the test on SK-MEL-5 melanoma, 13.6%; with UACC-62 melanoma, 42.3%; with LOX IMVI melanoma, 42.5%. In addition, the growth in the test with SK-MEL-28 melanoma is 71.1%.
For the compound `Cn1nc(C(F)(F)F)cc1-c1cc(Cl)c(OCc2ccc(Cl)cc2)c(-c2ccc(Cl)c(C(F)(F)F)c2)c1O`, the growth in the test with DU-145 prostate was 11.5%; in the test on K-562 leukemia, 8.16% (active); in the test on MALME-3M melanoma, -26.5% (active); in the test with MDA-MB-231 breast, -21.8% (active); in the test with RXF 393 renal it was -17.6% (active); in the test on SF-268 CNS it was 2.82% (active). Also, the growth in the test with SF-539 CNS is -12.5% (active); in the test on UACC-257 melanoma, 1.55% (active); in the test with M14 melanoma, -13.5% (active); with HCT-15 colon it was 6.63% (active); with HT29 colon it was 5.38% (active); in the test on SNB-75 CNS, -8.74% (active). Moreover, the growth in the test with SNB-19 CNS is 17.4%; with U251 CNS, 8.94% (active); in the test on PC-3 prostate, 7.86% (active); with SK-MEL-5 melanoma, -53.3% (active); in the test with UACC-62 melanoma it was 4.43% (active); in the test on LOX IMVI melanoma, 12.4%. In addition, the growth with SK-MEL-28 melanoma was 13.7%.
For `CC1=C(C(=O)Nc2ccc(F)cc2)C(c2ccc(C)cc2)C2=C(CC(C)(C)CC2=O)N1` (stereo not drawn), the growth is 106% in the test with DU-145 prostate; 93.3% with K-562 leukemia; 102% in the test on MALME-3M melanoma; 86.6% in the test on MDA-MB-231 breast; 92.1% in the test with RXF 393 renal; 88% with SF-268 CNS. The growth in the test on SF-539 CNS is 93.3%; with UACC-257 melanoma, 98.5%; in the test on M14 melanoma, 101%; with HCT-15 colon it was 94%; with HT29 colon, 100%; in the test with SNB-75 CNS, 55.7%. Moreover, the growth is 92.5% in the test on SNB-19 CNS; 88.8% in the test with U251 CNS; 75.3% in the test on PC-3 prostate; 94.1% in the test on SK-MEL-5 melanoma; 86.4% in the test with UACC-62 melanoma; 90% with LOX IMVI melanoma. Further, the growth with SK-MEL-28 melanoma is 97.1%.
